{"source": "PubChem BioAssay (NCI)", "note": "This is part of a sample that, as a whole, favours compounds with a hit. Of some 83,000 tested, about 20% had one in any assay.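 96-well plates, one dose, 48 hours. Percent growth reported; active if below 10.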 Active and inactive are the calls of the source."}
{"test_system": "SR leukemia", "assay": "NCI-60 one-dose screen, 48 h (100 = growth as untreated, 0 = no growth, -100 = all killed)", "conditions": "10 µM unless noted"}
{"smiles": "CC1(C)[C@@H](O[C@@H]2OC[C@@H](O[C@@H]3O[C@H](CO)[C@@H](O)[C@H](O)[C@H]3O[C@@H]3OC[C@@H](O)[C@H](O)[C@H]3O)[C@H](O)[C@H]2O[C@@H]2O[C@H](CO)[C@@H](O)[C@H](O)[C@H]2O)CC[C@]2(C)[C@H]3CC[C@]45OC[C@@]6(CC[C@](C)(C=O)C[C@H]64)[C@H](O)C[C@@]5(C)[C@]3(C)CC[C@@H]12", "growth": "-37% (active)"}
{"smiles": "O=C(CCl)NNc1nccc(Nc2ccc(S(=O)(=O)Nc3ccncc3)cc2)n1", "growth": "37.1% (inactive)"}
{"smiles": "CS(=O)(=O)Nc1cc(-c2ccc3ncc(C#N)c(Nc4ccc(F)c(Cl)c4)c3c2)cnc1Cl", "growth": "-0.801% (active)"}
{"smiles": "C=CN(C(=O)N1CCN(c2cc3c(cc2F)c(=O)c(C(=O)O)cn3C2CC2)CC1)c1nc(-c2ccc(OC)cc2)cs1", "growth": "20.4% (inactive)"}
{"smiles": "O=C1c2ccccc2C(=O)c2c1cc1c(c2[N+](=O)[O-])OCO1", "growth": "14.6% (inactive)"}
{"smiles": "Cc1cccc2c1C[C@@]1(C2=O)C(c2ccc(C(C)(C)C)cc2)=NOS1=O", "note": "(stereo not given in full)", "growth": "71% (inactive)"}
{"smiles": "COc1cccc(Nc2ncnc3cc(NC(=O)CCl)ccc23)c1", "growth": "-23.3% (active)"}
{"smiles": "NC(N)=NS(=O)(=O)c1ccc(NC2=C(I)C(=O)c3ncccc3C2=O)cc1", "growth": "104% (inactive)"}
{"smiles": "Cc1c(CN)cc(-c2ccc(Cl)cc2)n1-c1ccccc1", "growth": "77.5% (inactive)"}
{"smiles": "O=C1Nc2ccccc2C1(c1c[nH]c2ccccc12)c1c[nH]c2ccccc12", "growth": "77.1% (inactive)"}
{"smiles": "CCn1c(-c2cc3c([nH]c4ccccc43)c(-c3cccc(O)c3)n2)n[nH]c1=S", "growth": "-3.76% (active)"}
{"smiles": "COc1ccc2c(c1)c(-c1nc(-c3c[nH]c4ncccc34)cs1)cn2CCCN1CCOCC1", "growth": "6.64% (active)"}
{"smiles": "CNC(C)[C@H]1CCC2C3CC=C4C(=O)[C@@H](NC(=O)C=C(C)C)CC[C@]4(C)C3CC[C@@]21C", "note": "(stereo not given in full)", "growth": "-49.7% (active)"}
{"smiles": "CN(Cc1ccccc1)c1nc(Cl)c(C2CC(c3ccccc3)=NN2c2ccccc2)s1", "note": "(stereo not given)", "growth": "90.8% (inactive)"}
{"smiles": "N#CC1=C(N)Oc2ccc3ccccc3c2C1c1ccc([N+](=O)[O-])cc1", "note": "(stereo not given)", "growth": "77.3% (inactive)"}
{"smiles": "COc1ccc(C(=O)Cn2c(C(=O)c3ccc(OC)cc3)nc3ccccc32)cc1", "growth": "16.4% (inactive)"}
{"smiles": "O=C(Cc1ccc(/C=C/C(=O)c2ncc[nH]2)cc1)Nc1cc(C(F)(F)F)cc(C(F)(F)F)c1", "growth": "41.1% (inactive)"}
{"smiles": "CCN1C(=O)N(CC)C2C1NN=c1s/c(=C\\c3ccc(C(F)(F)F)cc3)c(=O)n12", "note": "(stereo not given)", "growth": "12.2% (inactive)"}
{"smiles": "Cc1nn(-c2ccccc2)c(N)c1N=C1NC(=O)/C(=C/c2ccc(Br)cc2)S1", "growth": "36.8% (inactive)"}
{"smiles": "Cc1ccc(/C=C/C(=O)Nc2ncc(Cc3ccc(F)cc3)s2)o1", "growth": "18.9% (inactive)"}
{"smiles": "O=C1/C(=C\\c2cccc3nccnc23)SC(=S)N1CCc1ccc(O)cc1", "growth": "92.1% (inactive)"}
{"smiles": "C=C1C(=O)O[C@H]2[C@H]1CC/C(COC(=O)c1cc3cc(Cl)ccc3[nH]1)=C\\CC[C@@]1(C)O[C@@H]21", "growth": "-25.6% (active)"}
{"smiles": "NC(=O)c1cnc(Nc2cccc(N)c2)nc1NCCCNC(=O)C1CCC1", "growth": "77.1% (inactive)"}
{"smiles": "O=C(Nc1cnc(Nc2ccc(N3CCOCC3)nc2)nc1Oc1ccc(C(F)(F)F)cc1)c1ccncc1", "growth": "19.3% (inactive)"}
{"smiles": "Cc1c2cccnc2c(C)c2c1c1cc(CO)ccc1n2C", "growth": "14.3% (inactive)"}
{"smiles": "CCN1CCN(CC(=O)Nc2ccc(-c3cn4c(n3)sc3cc(Oc5ccnc(C(=O)NC)c5)ccc34)cc2)CC1", "growth": "-16.9% (active)"}
{"smiles": "COc1cc(OC)c2sc(-c3ccc(-n4cncc4-c4cc(OC)c(OC)c(OC)c4)cc3)nc2c1", "growth": "17.3% (inactive)"}
{"smiles": "Ic1ccccc1I", "growth": "90.1% (inactive)"}
{"smiles": "CCC1S/C(=N\\N=C(\\C)c2cc3cc(Cl)ccc3o2)N(c2ccccc2)C1=O", "note": "(stereo not given)", "growth": "85.1% (inactive)"}
{"smiles": "CN(CCCNC(=O)CCOCCOCCOCCNC(=O)Cc1ccc2ccc3cccc4ccc1c2c34)CCCNc1cc(-c2ccc3ccccc3c2)nc2ccccc12", "growth": "-74.8% (active)"}
{"test_system": "RPMI-8226 leukemia", "assay": "NCI-60 one-dose screen, 48 h (100 = growth as untreated, 0 = no growth, -100 = all killed)", "conditions": "10 µM unless noted"}
{"smiles": "CC1(C)[C@@H](O[C@@H]2OC[C@@H](O[C@@H]3O[C@H](CO)[C@@H](O)[C@H](O)[C@H]3O[C@@H]3OC[C@@H](O)[C@H](O)[C@H]3O)[C@H](O)[C@H]2O[C@@H]2O[C@H](CO)[C@@H](O)[C@H](O)[C@H]2O)CC[C@]2(C)[C@H]3CC[C@]45OC[C@@]6(CC[C@](C)(C=O)C[C@H]64)[C@H](O)C[C@@]5(C)[C@]3(C)CC[C@@H]12", "growth": "-44% (active)"}
{"smiles": "O=C(CCl)NNc1nccc(Nc2ccc(S(=O)(=O)Nc3ccncc3)cc2)n1", "growth": "31.3% (inactive)"}
{"smiles": "CS(=O)(=O)Nc1cc(-c2ccc3ncc(C#N)c(Nc4ccc(F)c(Cl)c4)c3c2)cnc1Cl", "growth": "-38.5% (active)"}
{"smiles": "Cc1[nH]c(C2CC(c3ccc(C(F)(F)F)c(F)c3)=NN2c2ccccc2)c(C)c1C(=O)NCC(F)(F)F", "note": "(stereo not given)", "growth": "70.7% (inactive)"}
{"smiles": "O=P(O)(O)OCC1OC(n2cnc3c(NCc4ccco4)ncnc32)C(O)C1O", "note": "(stereo not given)", "growth": "-23.6% (active)"}
{"smiles": "C=CN(C(=O)N1CCN(c2cc3c(cc2F)c(=O)c(C(=O)O)cn3C2CC2)CC1)c1nc(-c2ccc(OC)cc2)cs1", "growth": "-6.11% (active)"}
{"smiles": "CC(=O)Oc1ccc(OC(C)=O)c2ccccc12", "growth": "6.57% (active)"}
{"smiles": "O=C1c2ccccc2C(=O)c2c1cc1c(c2[N+](=O)[O-])OCO1", "growth": "7.28% (active)"}
{"smiles": "Cc1cccc2c1C[C@@]1(C2=O)C(c2ccc(C(C)(C)C)cc2)=NOS1=O", "note": "(stereo not given in full)", "growth": "69.4% (inactive)"}
{"smiles": "COc1cccc(Nc2ncnc3cc(NC(=O)CCl)ccc23)c1", "growth": "-44.8% (active)"}
{"smiles": "NC(N)=NS(=O)(=O)c1ccc(NC2=C(I)C(=O)c3ncccc3C2=O)cc1", "growth": "104% (inactive)"}
{"smiles": "Cc1c(CN)cc(-c2ccc(Cl)cc2)n1-c1ccccc1", "growth": "66.7% (inactive)"}
{"smiles": "O=C1Nc2ccccc2C1(c1c[nH]c2ccccc12)c1c[nH]c2ccccc12", "growth": "77.5% (inactive)"}
{"smiles": "CCn1c(-c2cc3c([nH]c4ccccc43)c(-c3cccc(O)c3)n2)n[nH]c1=S", "growth": "19.3% (inactive)"}
{"smiles": "CCN(CC)c1ccc(/C=N/NC(=O)Cc2ccc(Nc3ccnc(C(F)(F)F)c3)cc2)c(O)c1", "growth": "25.8% (inactive)"}
{"smiles": "COc1ccc2c(c1)c(-c1nc(-c3c[nH]c4ncccc34)cs1)cn2CCCN1CCOCC1", "growth": "0.661% (active)"}
{"smiles": "CNC(C)[C@H]1CCC2C3CC=C4C(=O)[C@@H](NC(=O)C=C(C)C)CC[C@]4(C)C3CC[C@@]21C", "note": "(stereo not given in full)", "growth": "-43.7% (active)"}
{"smiles": "CN(Cc1ccccc1)c1nc(Cl)c(C2CC(c3ccccc3)=NN2c2ccccc2)s1", "note": "(stereo not given)", "growth": "84.8% (inactive)"}
{"smiles": "N#CC1=C(N)Oc2ccc3ccccc3c2C1c1ccc([N+](=O)[O-])cc1", "note": "(stereo not given)", "growth": "83% (inactive)"}
{"smiles": "COc1ccc(C(=O)Cn2c(C(=O)c3ccc(OC)cc3)nc3ccccc32)cc1", "growth": "-7.09% (active)"}
{"smiles": "CC1C(/C=N/NC(N)=S)C(C#N)(C#N)C1(C#N)C#N", "note": "(stereo not given)", "growth": "96.6% (inactive)"}
{"smiles": "O=C(Cc1ccc(/C=C/C(=O)c2ncc[nH]2)cc1)Nc1cc(C(F)(F)F)cc(C(F)(F)F)c1", "growth": "-18% (active)"}
{"smiles": "CCOC(=O)c1ccccc1-c1c2ccc(=[N+](C)C)cc-2oc2cc(N(C)C)ccc12", "growth": "13.8% (inactive)"}
{"smiles": "CCN1C(=O)N(CC)C2C1NN=c1s/c(=C\\c3ccc(C(F)(F)F)cc3)c(=O)n12", "note": "(stereo not given)", "growth": "9.95% (active)"}
{"smiles": "Cc1nn(-c2ccccc2)c(N)c1N=C1NC(=O)/C(=C/c2ccc(Br)cc2)S1", "growth": "42.3% (inactive)"}
{"smiles": "O=C(c1c[nH]c2ccccc12)c1n[nH]c(=S)n1-c1cccc(Br)c1", "growth": "84.1% (inactive)"}
{"smiles": "Cc1ccc(/C=C/C(=O)Nc2ncc(Cc3ccc(F)cc3)s2)o1", "growth": "54.2% (inactive)"}
{"smiles": "O=C1/C(=C\\c2cccc3nccnc23)SC(=S)N1CCc1ccc(O)cc1", "growth": "83% (inactive)"}
{"smiles": "COc1cccc(/C=C/C(=O)c2cccc(Nc3nc(Nc4ccccc4)nc(Nc4ccccc4)n3)c2)c1", "growth": "-55.2% (active)"}
{"smiles": "C=C1C(=O)O[C@H]2[C@H]1CC/C(COC(=O)c1cc3cc(Cl)ccc3[nH]1)=C\\CC[C@@]1(C)O[C@@H]21", "growth": "-29.9% (active)"}
{"smiles": "COc1ccc(Cn2cc(C(=O)N=Nc3c(O)[nH]c4c(C)cccc34)nn2)cc1", "growth": "90% (inactive)"}
{"smiles": "NC(=O)c1cnc(Nc2cccc(N)c2)nc1NCCCNC(=O)C1CCC1", "growth": "97.3% (inactive)"}
{"smiles": "CC1=C2[C@@H](CC1)[C@]1(C)O[C@@](C3CCCCC3)(C[C@H]1OC(=O)CO)[C@H]2OC(=O)/C=C/c1ccccc1", "growth": "58.5% (inactive)"}
{"smiles": "O=C(Nc1cnc(Nc2ccc(N3CCOCC3)nc2)nc1Oc1ccc(C(F)(F)F)cc1)c1ccncc1", "growth": "100% (inactive)"}
{"smiles": "Cc1c2cccnc2c(C)c2c1c1cc(CO)ccc1n2C", "growth": "23.1% (inactive)"}
{"smiles": "CCN1CCN(CC(=O)Nc2ccc(-c3cn4c(n3)sc3cc(Oc5ccnc(C(=O)NC)c5)ccc34)cc2)CC1", "growth": "59.2% (inactive)"}
{"smiles": "COc1cc(OC)c2sc(-c3ccc(-n4cncc4-c4cc(OC)c(OC)c(OC)c4)cc3)nc2c1", "growth": "27.3% (inactive)"}
{"smiles": "Ic1ccccc1I", "growth": "104% (inactive)"}
{"smiles": "CCC1S/C(=N\\N=C(\\C)c2cc3cc(Cl)ccc3o2)N(c2ccccc2)C1=O", "note": "(stereo not given)", "growth": "83.7% (inactive)"}
{"smiles": "CN(CCCNC(=O)CCOCCOCCOCCNC(=O)Cc1ccc2ccc3cccc4ccc1c2c34)CCCNc1cc(-c2ccc3ccccc3c2)nc2ccccc12", "growth": "-48.9% (active)"}
